Test results as given in publication PMC7826789 (International Journal of Molecular Sciences, 2021).

Tests used:
Settings in all cases: Compound Concentration (nM):1000
[1] = system: T1, DLK
T1 construct: gene MAP3K12

[2] = system: T2, DMPK2
T2 construct: gene CDC42BPG

[3] = system: DMPK
[4] = system: T3, DRAK1
T3 construct: gene STK17A

[5] = system: T4, DRAK2
T4 construct: gene STK17B

[6] = system: DYRK1A
[7] = system: DYRK1B
[8] = system: DYRK2
[9] = system: EGFR(E746-A750del)
[10] = system: EGFR(G719C)
[11] = system: EGFR(G719S)
[12] = system: EGFR(L747-E749del, A750P)
[13] = system: EGFR(L747-S752del, P753S)
[14] = system: EGFR(L747-T751del,Sins)
[15] = system: EGFR(L858R)
[16] = system: EGFR(L858R,T790M)
[17] = system: EGFR(L861Q)
[18] = system: EGFR(S752-I759del)
[19] = system: EGFR(T790M)
[20] = system: EGFR
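Also: KINOMEscan scanMAX binding as percent activity remaining versus control; lower means stronger binding.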

SMILES | Percent Control [1] [%] | Percent Control [2] [%] | Percent Control [3] [%] | Percent Control [4] [%] | Percent Control [5] [%] | Percent Control [6] [%] | Percent Control [7] [%] | Percent Control [8] [%] | Percent Control [9] [%] | Percent Control [10] [%] | Percent Control [11] [%] | Percent Control [12] [%] | Percent Control [13] [%] | Percent Control [14] [%] | Percent Control [15] [%] | Percent Control [16] [%] | Percent Control [17] [%] | Percent Control [18] [%] | Percent Control [19] [%] | Percent Control [20] [%]
COc1ccccc1-c1cc(/C=C2\C(=O)Nc3ncc(Br)cc32)cc(Br)c1O [GW442130X] | 100 | 100 | 100 | 85 | 100 | 59 | 68 | 95 | 100 | 100 | 100 | 100 | 88 | 100 | 100 | 85 | 100 | 100 | 72 | 100
O=C(Nc1n[nH]c2nc(-c3ccc(O)cc3)c(Br)cc12)C1CC1 [SB-725317] | 100 | 100 | 23 | 100 | 95 | 24 | 7.4 | 6.6 | 91 | 100 | 100 | 76 | 99 | 100 | 96 | 100 | 100 | 82 | 96 | 100
Cl.c1ccc(Cc2nc3ccc(Nc4ncnc5ccccc45)cc3[nH]2)cc1 [GR269666A] | 83 | 100 | 100 | 68 | 100 | 100 | 100 | 73 | 70 | 0 | 0.6 | 41 | 70 | 37 | 36 | 100 | 9.8 | 71 | 100 | 5
NS(=O)(=O)c1ccc(N/N=C2\C(=O)Nc3ccc(-c4cnco4)cc32)cc1 [GW276655] | 100 | 94 | 72 | 60 | 36 | 2.5 | 79 | 4 | 100 | 83 | 76 | 100 | 100 | 89 | 72 | 66 | 79 | 70 | 66 | 87
Cc1cc(O)cc(C)c1/C=C/c1cncc(C(N)=O)c1 [GW435821X] | 90 | 100 | 100 | 100 | 100 | 93 | 100 | 75 | 69 | 89 | 67 | 68 | 87 | 100 | 80 | 100 | 71 | 78 | 94 | 78
COc1cccc(-n2ncc3c(N/N=C/c4ccncc4)ncnc32)c1 [GW784752X] | 82 | 100 | 100 | 73 | 87 | 18 | 95 | 17 | 75 | 90 | 59 | 96 | 81 | 100 | 75 | 96 | 77 | 87 | 100 | 75
COc1ccc2[nH]c3c4[nH]c5ccc(OC)cc5c4c4c(c3c2c1)C(=O)NC4=O [GW296115X] | 77 | 84 | 56 | 0.4 | 2.2 | 48 | 79 | 50 | 20 | 64 | 57 | 24 | 49 | 44 | 50 | 35 | 71 | 68 | 45 | 51
CCS(=O)(=O)c1ccc(OC)c(Nc2ncc(-c3cccc(OC)c3)o2)c1 [GW580509X] | 88 | 100 | 100 | 100 | 100 | 39 | 41 | 23 | 81 | 100 | 98 | 65 | 85 | 100 | 80 | 100 | 81 | 95 | 89 | 83
CN1CCN(C(=O)c2ccc(NC(=O)Nc3ccc(N(C)c4ccnc(Nc5ccc(CS(C)(=O)=O)cc5)n4)cc3)cc2)CC1.Cl [GW830263A] | 30 | 64 | 100 | 100 | 100 | 62 | 91 | 75 | 87 | 95 | 100 | 99 | 78 | 100 | 92 | 55 | 92 | 100 | 54 | 100
NS(=O)(=O)c1ccc(N/N=C2\C(=O)Nc3ccc(C(=O)NCCc4c[nH]cn4)cc32)cc1 [GW300660X] | 100 | 100 | 100 | 3.8 | 12 | 50 | 100 | 11 | 100 | 100 | 73 | 100 | 100 | 100 | 100 | 99 | 85 | 97 | 95 | 99
Cl.O=C(O[C@H]1CN[C@H](C#Cc2cc3ncnc(Nc4ccc5c(cnn5Cc5ccccc5)c4)c3s2)C1)N1CCOCC1 [GSK200398A] | 71 | 100 | 100 | 89 | 99 | 76 | 100 | 84 | 38 | 0.1 | 2 | 66 | 20 | 24 | 9.2 | 87 | 0.3 | 3.1 | 44 | 25
CC1=C(C(=O)Nc2ccc3[nH]ncc3c2)C(c2ccc3ccccc3c2)CC(=O)N1 (stereo not shown) [GSK270822A] | 68 | 94 | 100 | 95 | 84 | 92 | 83 | 66 | 100 | 53 | 100 | 100 | 100 | 100 | 100 | 55 | 83 | 100 | 56 | 100
CCS(=O)(=O)c1ccc(OC)c(Nc2ncc(-c3cccc(F)c3)o2)c1 [GW621970X] | 71 | 100 | 100 | 100 | 100 | 61 | 67 | 41 | 73 | 100 | 92 | 72 | 75 | 84 | 92 | 100 | 79 | 73 | 100 | 85
COc1cc(C)c(N(C)C(=O)CN(C)C)cc1Nc1nc(Nc2cccc(F)c2C(N)=O)c2cc[nH]c2n1 [GSK2219385] | 80 | 99 | 84 | 88 | 83 | 60 | 100 | 100 | 100 | 98 | 75 | 98 | 100 | 100 | 89 | 100 | 82 | 100 | 56 | 87
NS(=O)(=O)c1ccc(Nc2ncc(-c3ccccc3)o2)cc1 [GW572399X] | 81 | 100 | 100 | 85 | 100 | 92 | 81 | 57 | 98 | 100 | 100 | 68 | 100 | 100 | 88 | 96 | 100 | 100 | 92 | 88
COc1cc2ncn(-c3cc(O[C@H](C)c4ccccc4Cl)c(C(N)=O)s3)c2cc1OC [GSK237701A] | 59 | 91 | 100 | 100 | 89 | 92 | 100 | 68 | 85 | 64 | 69 | 100 | 86 | 87 | 100 | 79 | 97 | 100 | 75 | 100
COc1cc2ncnc(Nc3ccc4c(cnn4Cc4ccccc4)c3)c2cc1OC.Cl [GW282449A] | 87 | 100 | 100 | 100 | 100 | 100 | 97 | 87 | 6.7 | 0 | 1.4 | 11 | 3.4 | 5.2 | 0.9 | 78 | 0 | 78 | 7.2 | 4.4
NS(=O)(=O)c1ccc(N/N=C2\C(=O)Nc3ccc(C(=O)NCc4ccncc4)cc32)cc1 [GW300657X] | 76 | 91 | 100 | 0.3 | 4.7 | 63 | 97 | 37 | 91 | 100 | 97 | 100 | 90 | 81 | 94 | 100 | 91 | 98 | 100 | 93
Cl.O=C(Nc1ccc(Oc2ccc3[nH]c(NC(=O)c4ccccc4)nc3c2)cc1)Nc1cc(C(F)(F)F)ccc1F [GW709042A] | 77 | 86 | 100 | 100 | 100 | 100 | 100 | 97 | 94 | 71 | 57 | 100 | 91 | 82 | 100 | 93 | 60 | 87 | 82 | 100
COc1cccc(-c2c[nH]c3c(N/N=C/c4ccncc4)ncnc23)c1 [GW814408X] | 87 | 82 | 100 | 17 | 32 | 7.6 | 24 | 8.3 | 12 | 27 | 32 | 18 | 16 | 35 | 23 | 30 | 41 | 41 | 53 | 30
